LDHA inh: qHTS assay for inhibitors of human lactate dehydrogenase; L-lactate dehydrogenase A chain (Homo sapiens), P00338; purified LDHA, NADH/diaphorase-resazurin fluorescence; hits give low values; activity change, % (values are at about 110 or 230 µM); 0.15% of 480,000 active; in the data active = activity change below about -30%; inconclusive = mostly about -25% to -30%;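 note: plate controls were DMSO wells for no effect and wells without enzyme for full effect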
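Human LDH5 at 2 nM final in Tris HCl pH 7.4 with 0.06 mM NADH and 0.2 mM pyruvate, reacted 5 minutes at room temperature. Remaining NADH coupled via diaphorase/resazurin; resorufin fluorescence read at 0 and 20 minutes, normalized to enzyme-free and DMSO wells.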
VP16 counter: VP16 counterscreen qHTS for inhibitors of ROR gamma transcriptional activity | 3.5% of 310,000 active | AID 2546, 2010 | Potency, µM (series often up to 53.6 µM), for the others: at the top dose activity, negative = inhibition, actives largely listed as inhibitors | Drosophila S2 Gal4-VP16 UAS-luciferase, luminescence, 20 h;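 note: Gal4-VP16 expression switched on by copper sulfate through the metallothionein promoter; potency is the fitted concentration of half-maximal effect; nearly all actives have a fitted effect of over 50% in size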
DT40 TDP1 CPT: qHTS for Inhibitors of human tyrosyl-DNA phosphodiesterase 1 (TDP1): qHTS in cells in presence of CPT; 12% of 420,000 active; AID 686979, 2013; chicken DT40 Tdp1-/-;hTDP1 cells + 20 nM CPT, ATP luminescence, 48 h; Potency, µM (top dose mostly 46.2 µM), for the others: at the top dose activity change, negative = growth inhibition, most hits filed as inhibitors; note: potency is the fitted concentration of half-maximal effect; nearly all actives have a fitted effect of over 55% in size
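Chicken DT40 Tdp1-/- cells complemented with human TDP1, 400 cells/well, exposed to compounds plus 20 nM camptothecin for at least 48 h at 37 C; viability read as ATP content by CellTiter-Glo luminescence.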
RORgamma inh: qHTS for inhibitors of ROR gamma transcriptional activity. Nuclear receptor ROR-gamma (Mus musculus), P51450. Drosophila S2 Gal4-RORgamma UAS-luciferase reporter, 20 h. Potency, µM (highest dose often 53.6 µM), inactives show at the highest dose activity change, negative = inhibition, most hits filed as inhibitors. 5.4% of 310,000 active. AID 2551, 2010; note: potency is the fitted concentration of half-maximal effect; nearly all actives have a fitted effect of over 60% in size
Target sequence (P51450 whole entry, looked up, the tested form may be a part): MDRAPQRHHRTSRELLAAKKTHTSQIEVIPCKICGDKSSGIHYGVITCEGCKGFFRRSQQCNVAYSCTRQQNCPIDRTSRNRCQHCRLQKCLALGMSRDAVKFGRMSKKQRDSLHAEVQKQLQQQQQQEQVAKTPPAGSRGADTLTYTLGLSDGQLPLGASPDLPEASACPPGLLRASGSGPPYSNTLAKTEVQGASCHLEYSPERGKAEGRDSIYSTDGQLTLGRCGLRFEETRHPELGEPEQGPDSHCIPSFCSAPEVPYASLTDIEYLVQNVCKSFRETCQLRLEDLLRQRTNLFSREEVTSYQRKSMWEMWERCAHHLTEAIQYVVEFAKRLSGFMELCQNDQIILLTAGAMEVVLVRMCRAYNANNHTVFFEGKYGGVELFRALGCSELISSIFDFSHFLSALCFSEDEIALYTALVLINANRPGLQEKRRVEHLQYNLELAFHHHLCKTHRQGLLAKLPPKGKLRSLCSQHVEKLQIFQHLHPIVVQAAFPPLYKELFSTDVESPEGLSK
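Stable Schneider cell line, Gal4 DNA-binding domain fused to ROR gamma, UAS-luciferase. Cmpd 1 hr RT → CuSO4 700 uM final → 20 hr RT → luciferase reagent 10 min → luminescence.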
DT40 TDP1 no CPT: qHTS for Inhibitors of human tyrosyl-DNA phosphodiesterase 1 (TDP1): qHTS in cells in absence of CPT. 15% of 420,000 active. Potency, µM (top dose mostly 46.2 µM), for inactives: top-dose activity change, negative = growth inhibition, most hits filed as inhibitors. DT40 Tdp1-/- hTDP1 cells, no CPT, ATP luminescence, 48 h. AID 686978, 2013; note: potency is the fitted concentration of half-maximal effect; nearly all actives have a fitted effect of over 55% in size
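Camptothecin absent (DMSO only). Human TDP1-complemented DT40 knockout cells, 400 cells/well, 37 °C for minimum 48 hr; ATP measured via CellTiter-Glo, 30 min dark incubation, luminescence.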
IL1B secr inh: qHTS for Inhibitors of Inflammasome Signaling: IL-1-beta AlphaLISA Primary Screen; THP-1 LPS/ATP IL-1B secretion, AlphaLISA, 16 h; hits give low values; activity change, % at 57.5 µM; 4.7% of 360,000 active; in the data active = activity change below about -50%; inconclusive = mostly about -30% to -49%
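THP-1 cells pretreated 1 hr with compounds (up to 57.5 uM final), then stimulated with LPS (250 ng/mL final) plus ATP (1.25 mM final); secreted IL-1B measured by AlphaLISA after 16 hr, decreased signal indicating inhibition.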
* = called active by the depositor; i = inactive; u = inconclusive; x = no result given; [ ] = remark or other dose. This is a sample that favours compounds with a hit; in the whole collection about 18% have one here. Unless noted, calls come from the whole dose curve; as a rule, active = well fitted curve in the direction sought with a large enough effect; inconclusive = small, poorly fitted or top-dose-only effect, or another doubt; inactive = no such curve, though single readings can be large; an effect the other way counts as inactive or inconclusive. Unless noted, % is set by controls: 0 for no effect and ±100 for the full control effect.

SMILES	LDHA inh	VP16 counter	DT40 TDP1 CPT	RORgamma inh	DT40 TDP1 no CPT	IL1B secr inh
COC(=O)c1ccc(NC(=S)NC(=O)c2cccnc2)cc1	-1.6	u	-18.1%	u	-12.4%	25.0
O=C(Nc1nc2n(n1)C(c1ccc(F)cc1)C=C(c1ccccc1)N2)c1ccc(Cl)cc1 (stereo unspecified)	-5.9	x	u	x	18.4µM*	x
CCCCCCCCS(=O)(=O)CCCCC(=O)O	-3.8	x	x	x	x	x
COc1ccccc1/C=C1\SC(=S)N(Nc2nc(C)cc(C)n2)C1=O	3.6	-15.3%	u	11.2µM*	-27.6%	18.4
COc1ccc(OC)c(NC(=O)COC(=O)c2cc(C)sc2C)c1	7.8	x	x	x	x	x
Cc1ccc(S(=O)(=O)C/C=C/CS(=O)(=O)c2ccc(C)cc2)cc1	-2.9	x	x	x	x	x
COC(=O)C1CCN(C(=O)Nc2ccccc2)CC1	0.7	5.5%[10 µM]	7.8%	-0.9%	-7.4%	-104.9*
COc1ccc(-c2c[n+]3c(n2-c2c(C)n(C)n(-c4ccccc4)c2=O)CCCCC3)cc1	1.6	-2.5%	-13.6%	0.7%	u	15.4
COc1ccc(NC(=O)c2cc(-c3ccncc3)nc3ccc(Br)cc23)cc1OC	-1.8	20µM*	u	u	20.6µM*	-5.5
O=C(C1CC1)N1N=C(c2ccccc2)CC1(O)C(F)(F)C(F)(F)F (stereo unspecified)	1.6	u	18.4%	11.2µM*	-2.7%	4.7
CCCCCCC[n+]1ccc(C)c2ccccc21	x	x	0.447µM*	x	0.447µM*	x
Clc1ccc(SCc2cn3ccsc3n2)cc1	-0.9	20.2%	-29.3%	10.1%	-20.4%	-1.5
CCc1nnc(NC(=O)Cc2coc3cc4c(cc23)CCC4)s1	0.8	x	x	x	x	x
O=C(COC(=O)/C=C/c1cccs1)Nc1nc(-c2cccc(Br)c2)cs1	-0.1	-15.8%	u	34.5%	-23.4%	-26.2
CC(=O)Nc1cccc(NC(=O)Cc2nn(C)c(=O)c3ccccc23)c1	10.9	x	x	x	x	x
Cc1ccc(NC(=O)CSCC(=O)N(C)Cc2c(F)cccc2Cl)cc1	1.1	x	18.4µM*	x	25.9µM*	-12.9
CCOc1ccccc1CN1CCC(n2nccc2NC(=O)CCCc2ccccc2)CC1	-2.8	-7.6%	u	-1.9%	18.4µM*	u
O=C1NC(Cc2ccccc2)c2nc3cc(F)ccc3c(=O)n2-c2cc3ccccc3cc21 (stereo unspecified)	0.8	x	5.17µM*	x	5.8µM*	-10.7
CCc1cccc2c(C(=O)O)cc(-c3ccccc3C)nc12	0.0	x	x	x	x	x
O=C1NC(c2ccccc2)Nc2c1sc(=S)n2-c1ccccc1 (stereo unspecified)	-2.0	-10.3%	-12.3%	-20.0%	6.51µM*	15.0
COc1ccc(-c2nnc3sc(-c4ccccc4C)nn23)cc1OC	5.8	x	x	x	x	x
CCN(CC)C(=O)C(Sc1nnc(-c2ccc(Cl)cc2Cl)n1N)c1ccccc1 (stereo unspecified)	-0.8	x	x	x	x	x
Cc1ccc(NC(=O)Nc2cccs2)c(Cl)c1	-3.5	-5.9%	-28.0%	-20.4%	u	-14.7
Nc1ccc2c(c1)C(=O)N(c1cccc3ccccc13)C2=O	-2.7	8.7%	-0.4%	-16.4%[1.91 µM]	-25.3%	-10.7
Cc1cccc(NC(=O)CCC2CCCCC2)c1	2.5	x	x	x	x	x
SMILES	LDHA inh	VP16 counter	DT40 TDP1 CPT	RORgamma inh	DT40 TDP1 no CPT	IL1B secr inh
CCC(CC)NC(=O)CN(C)CC(=O)Nc1ccc(Cl)c(C(F)(F)F)c1	-1.7	x	x	x	x	x
COCCNC(=O)c1cc2c(s1)-c1ccc(Cl)cc1SC2	-7.1	u	-17.1%	8.9%	u	-57.2*
CCS(=O)(=O)N1CCC(C(=O)NCCc2ccccc2)CC1	-4.9	7.2%	1.2%	6.4%	-4.5%	5.0
Nc1ccc(-c2ccc3ccccc3n2)cc1	x	11.2µM*	x	-19.6%	x	x
CCCCOC(=O)c1ccc(NS(=O)(=O)c2c(C)nc3scc(C)n3c2=O)cc1	-7.9	x	13µM*	x	23.1µM*	x
CCCCOc1ccc(OCCN)cc1	-7.0	x	x	x	x	x
CCNc1nc(NCC)nc(Oc2ccc(OCC)nn2)n1	-5.7	-4.0%	-2.4%	-29.3%	-0.1%	-4.0
COc1cc(/C(C)=C/c2ccccc2)c2c(c1)oc1ccccc12	x	-1.2%	u	7.3%	14.1µM*	x
CC(C)(C)c1ccc(-n2ncc3c2CCCC3NC(=O)C2=NNC(=O)CC2)cc1 (stereo unspecified)	-1.9	u	u	37.4%	u	107.9
CCOc1ccc(NC(=O)CSc2nc(-c3cccs3)cc(C(F)(F)F)c2C#N)cc1	0.2	x	-7.4%	x	-2.2%	x
CN(C)c1nc(NCc2ccccc2)nc(SCC(=O)Nc2ccc(Cl)c(Cl)c2)n1	6.5	-17.5%	20.6µM*	u	u	0.0
CCCCn1c2nc3ccccc3nc2c2c(=O)n(C(C)CC)cnc21 (stereo unspecified)	2.4	3.5%	10.3µM*	1.0%	23.1µM*	u
Cc1ccc(-c2nc(CN(C)Cc3cccc4cnccc34)c(C)o2)s1	3.2	u	u	u	20.6µM*	-11.3
COc1cc2nc3n(c(=O)c2cc1OC)-c1cc2ccccc2cc1C(=O)NC3Cc1ccccc1 (stereo unspecified)	-13.4	x	u	x	16.4µM*	3.9
COc1ccc(C=C2C(=O)OC(C)(C)OC2=O)cc1OC	2.3	0.0%	-1.5%	29.0%	-10.5%	-0.7
N/C(=N\OC(=O)c1ccccc1[N+](=O)[O-])c1ccccn1	-8.6	7.0%	u	23.2%	u	-12.3
Cc1ccc(C)c(S(=O)(=O)N2CCN(C(=O)CSc3ccccc3)CC2)c1	-0.7	-2.9%	-26.7%	-10.9%	-24.1%	0.0
CC(=O)c1ccc(NC(=O)C2CCN(S(=O)(=O)c3ccc4c(c3)CCCN4C(=O)C3CCC3)CC2)cc1	-2.2	x	11.6µM*	x	u	x
CCn1cc(C(=O)NN)c(=O)c2cc(F)c(N3CCOCC3)cc21	-0.7	-4.8%	6.0%	4.4%	-28.5%	7.7
CC(C)n1c(SCCC(=O)O)nc2c1c(=O)[nH]c(=O)n2C	-20.0	x	x	x	x	x
O=C(NCc1ccccc1)C(c1ccc(F)cc1)N(Cc1ccco1)C(=O)c1ccccn1 (stereo unspecified)	-2.9	4.0%	u	25.7%	u	-9.2

Screening data deposited in PubChem BioAssay by National Center for Advancing Translational Sciences (NCATS).
